For orientation: inhibition means the change of the read-out against control, counted positive when it falls.

About 1,900 (0.54%) of roughly 350,000 compounds were called active. Shown is part of a subset that was picked to be rich in actives. Values without a mark were called inactive.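 How the source made its calls: active means mean inhibition across replicates at least about 35%, with every replicate also reaching that limit (limit read from the data); inconclusive means only one of the two criteria met; inactive means neither criterion met.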

The target in this experiment is Caspase-6 (Homo sapiens) (UniProt P55212). Nature of the experiment: human caspase-6 inhibitors, primary screen, biochemical, VEID-R110 fluorescence, single point, set 2 (AID 686996).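 Further: 0% = median of neutral control wells and 100% = no fluorescence left.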 The following applies: purified caspase-6, Z-VEID-R110 cleavage fluorescence; at 12.5 µM; stronger effect = higher value.
Sequence of Caspase-6 (Homo sapiens) (P55212 24-179 limits assumed): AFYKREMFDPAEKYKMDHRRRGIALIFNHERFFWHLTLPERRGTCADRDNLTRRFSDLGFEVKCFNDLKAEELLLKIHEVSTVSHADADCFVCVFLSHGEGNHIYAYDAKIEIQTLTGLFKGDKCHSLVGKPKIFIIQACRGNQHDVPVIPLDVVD
Sequence of Caspase-6 (Homo sapiens) (P55212 194-293 limits assumed): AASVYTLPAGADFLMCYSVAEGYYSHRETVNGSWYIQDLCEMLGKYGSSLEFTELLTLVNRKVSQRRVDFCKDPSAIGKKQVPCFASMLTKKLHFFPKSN
With `COCC#Cc1cnc2c(c1)C(=O)N([C@H](C)CO)C[C@H](C)[C@H](CN(C)C(=O)Nc1ccccc1OC)O2`, the inhibition is 0.658%.

As for `Cc1cc(/C=N/Nc2ccc([N+](=O)[O-])cn2)c(C)n1-c1cccc(C(=O)O)c1`, the inhibition is 40.7% (active).

As to `Cc1ccc(S(=O)(=O)N[C@H](CO)C(C)C)cc1`, the inhibition is 1.4%.

For `C[C@@H]1CN([C@H](C)CO)C(=O)c2c(c3ccccc3n2C)-c2ccccc2CO[C@H]1CN(C)S(=O)(=O)c1ccccc1F`, the inhibition was -0.557%.

Regarding `Cc1ccc(S(=O)(=O)N(C)C[C@@H]2Oc3c(NS(C)(=O)=O)cccc3C(=O)N([C@@H](C)CO)C[C@H]2C)cc1`, the inhibition is 0.89%.

In the case of `O=C(Nc1ccc2c(c1)OCCO2)C1CCCC1`, the inhibition is 35.2% (active).

With `Cc1nc2ccccc2c(=O)n1-c1ccc(NS(=O)(=O)c2ccc(F)cc2F)cc1`, the inhibition is 49.9% (active).

`COc1ccc2nc(-c3ccccn3)ccc2c1`: the inhibition was -1.05%.

Take `CCCN1[C@H](C(=O)N[C@H](C)c2ccccc2)[C@@H](CO)[C@@H]2Cn3c(ccc(-c4ccccc4)c3=O)[C@@H]21`: the inhibition was -1.76%.

Take `O=C(CCN1C(=O)c2ccccc2C1=O)Nc1cccc(F)c1`: the inhibition was -0.612%.

Turning to `CCN1CCN(C(=O)N[C@@H](C(=O)N[C@@H]2C(=O)N3C(C(=O)O)=C(CSc4nnnn4C)CS[C@H]23)c2ccc(O)cc2)C(=O)C1=O`, the inhibition was 0.383%.

On to `C[C@@H](O)C#Cc1ccc([C@H]2[C@@H](CO)N3CCCCN(S(=O)(=O)c4ccccc4)C[C@@H]23)cc1`, for which the inhibition is -3.52%.

Turning to `O=C(Cc1ccccc1)N[C@H]1C=C[C@H](CC(=O)N2CCCCC2)O[C@@H]1CO`, the inhibition was -1.28%.

For `CC(C)c1nc(SCC(=O)Nc2cccc(C(=O)O)c2)c2c3c(sc2n1)CCCC3`, the inhibition was 9.4%.

As to `CCOC(=O)c1ccc(NC(=O)Cc2cccs2)cc1`, the inhibition is 0.303%.

With `C[C@@H]1CN([C@H](C)CO)C(=O)c2cc(-c3cccc(C#N)c3)cnc2O[C@H]1CN(C)C(=O)C1CCC1`, the inhibition is -1.37%.

Regarding `CC1(C(=O)Nc2ccc3c(c2)OCCO3)CN(S(C)(=O)=O)CC(=O)N1Cc1cccc(F)c1` (configuration not stated), the inhibition was 1.36%.

For `COc1ccc(Cl)cc1N(CC(=O)N/N=C/c1ccc(OCC(N)=O)cc1)S(C)(=O)=O`, the inhibition is 49.4% (active).

On to `O=C(Cc1ccc(Br)cc1)NCCc1ccccc1`, for which the inhibition was 0.216%.

Take `Cc1c(C(=O)Nc2ccccc2)sc2nc3n(c(=O)c12)CCCCC3`: the inhibition was 14.7%.

As for `C[C@H]1CN([C@@H](C)CO)S(=O)(=O)c2ccc(-c3cccc(C#N)c3)cc2O[C@H]1CN(C)C(=O)c1ccccc1`, the inhibition was 5.87%.

For the compound `CCOC(=O)C1=C(C(=O)OCC)C2N(Cc3ccc(C#N)cc3)c3ccccc3[C@@]23C[C@@H](C(=O)OC)N(S(=O)(=O)c2ccc(F)cc2)C3=N1` (some centres not stated), the inhibition was -0.093%.

For `O=C(Nc1ccc2c(c1)OCO2)C1CC1(Cl)Cl` (configuration not stated), the inhibition is -1.32%.

For the compound `O=C(NC(=O)N1CCOCC1)c1ccccc1`, the inhibition was -0.559%.

On to `C[C@@H]1CN([C@H](C)CO)C(=O)c2cc(NC(=O)Cc3ccccc3)ccc2O[C@@H](C)CCCCO[C@H]1CN(C)C(=O)Cc1ccccc1`, for which the inhibition was 1%.

Turning to `CO[C@H]1CN(C)C(=O)c2ccc(NS(=O)(=O)c3ccccc3)cc2OC[C@H](C)N(Cc2nccs2)C[C@@H]1C`, the inhibition was 0.023%.

As to `C=CC1=C(C(=O)O)N2C(=O)[C@@H](NC(=O)/C(=N/OCC(=O)O)c3csc(N)n3)[C@H]2SC1`, the inhibition is 88.2% (active).

Regarding `CCN1CCN(C(=O)C2CCN(S(=O)(=O)c3cc(Cl)ccc3Cl)CC2)CC1`, the inhibition was -3.59%.

As to `Cc1nnc(SCC(=O)Nc2ccc(S(=O)(=O)Nc3ccc(Cl)nn3)cc2)s1`, the inhibition is 35.3% (active).

On to `COc1ccccc1C#Cc1ccc([C@@H]2[C@@H](CO)N3CCCCN(S(C)(=O)=O)C[C@@H]23)cc1`, for which the inhibition was -2.85%.

In the case of `O=C(NNC(=O)c1cc(S(=O)(=O)N2CCCCC2)ccc1Cl)c1ccccc1O`, the inhibition is 0.767%.

Turning to `O=C(C[C@@H]1CC[C@@H]2[C@H](COC[C@H](O)CN2S(=O)(=O)c2ccccc2F)O1)NCc1ccccc1F`, the inhibition is 4.05%.

With `C[C@H](CO)N1C[C@H](C)[C@H](CN(C)Cc2ccc(C(F)(F)F)cc2)Oc2ccc(NC(=O)CCCCCC(=O)Nc3ccccc3N)cc2CC1=O`, the inhibition is 1.34%.

For `C[C@@H]1CCCCO[C@H](CN(C)S(=O)(=O)c2cccs2)[C@H](C)CN([C@@H](C)CO)C(=O)c2cc(NC(=O)Nc3ccc4c(c3)OCO4)ccc2O1`, the inhibition is -0.622%.

For `COc1ccc(-c2cc(C(=O)NC(Cc3c[nH]c4ccccc34)C(=O)O)c(C)o2)cc1OC` (configuration not stated), the inhibition was 50.7% (active).

For the compound `COc1ccc(Cl)cc1NC(=O)CCS(=O)(=O)c1cc2c(cc1C)NC(=O)CO2`, the inhibition was 0.689%.

Turning to `CC(C)(C)S(=O)N1Cc2cc(C(=O)NCCCN3CCOCC3)nc(-c3cccc(-c4cc5ccccc5o4)c3)c2[C@H]1CCO` (some centres not stated), the inhibition was -2.64%.

Consider `COc1ccc(NC(=O)Nc2ccc3c(c2)C(=O)N([C@@H](C)CO)C[C@@H](C)[C@@H](CN(C)S(=O)(=O)c2ccc(C)cc2)OCCCC[C@H](C)O3)cc1`, for which the inhibition is -2.65%.

Take `Clc1ccccc1Nc1nc(NCc2cccs2)nc2ccsc12`: the inhibition is -2.77%.

In the case of `CCCN1C[C@@H](C)[C@@H](OC)CN(C)C(=O)c2cc(NC(=O)NC3CCCCC3)ccc2OC[C@H]1C`, the inhibition was 0.443%.

Regarding `N#CC1=C(N)Oc2[nH]c(=S)[nH]c(=O)c2C12C(=O)Nc1ccccc12` (configuration not stated), the inhibition was 45.4% (active).

Take `O=C(NC1=CC(=O)c2ccccc2C1=O)c1ccccc1`: the inhibition was 1.17%.

With `CCC(=O)N1CCC2(CC1)CN(Cc1ccc(Cl)cc1)[C@@H](CO)c1[nH]c3cc(OC)ccc3c12`, the inhibition was 1.51%.

With `O=c1ccc2c(-c3ccccc3S(=O)(=O)O)c3ccc(O)c(O)c3oc-2c1O`, the inhibition is 87.7% (active).

On to `Cc1n[nH]c(=O)nc1N/N=C/c1cccs1`, for which the inhibition was 0.991%.

Regarding `COc1ccc(-c2cc3ncccc3cn2)cc1`, the inhibition is 1.91%.

With `O=S(=O)(Nc1ccccc1Cl)c1cccc2nsnc12`, the inhibition was 51.3% (active).

As to `CCC(=O)N1CCCCN2[C@H](C1)[C@@H](c1ccc(C#CCOC)cc1)[C@@H]2CO`, the inhibition was -1.73%.

Regarding `COc1ccc(C=Nc2cccc3ncccc23)cc1`, the inhibition was 44.7% (active).

Take `Cc1noc(C)c1S(=O)(=O)N(C)C[C@@H]1Oc2ccc(NC(=O)Cn3cnnn3)cc2CC(=O)N([C@@H](C)CO)C[C@@H]1C`: the inhibition is 2.4%.

In the case of `Cc1ccccc1NC(=O)CSC(=O)c1ccccc1`, the inhibition is 1.82%.

Regarding `CCOc1ccc(CCN2C(=O)c3cccnc3C2=O)cc1OCC`, the inhibition is 3.27%.

For `COC(=O)C(=Nc1ccccc1)/C(C(=O)C(=O)N(C)c1ccccc1)=C(\O)c1ccc(Cl)cc1`, the inhibition is 40.1% (active).

Turning to `COC(=O)CCCCC1=CCC2C(=O)C=C(O)C2C1` (configuration not stated), the inhibition was 70.5% (active).

Regarding `O=C(COC(=O)Cc1ccc(Cl)cc1Cl)NCc1ccco1`, the inhibition is 3.33%.

On to `C[C@H]1CCCCO[C@H](CN(C)C(=O)Nc2ccccc2)[C@@H](C)CN([C@@H](C)CO)C(=O)c2cc(NC(=O)c3ccncc3)ccc2O1`, for which the inhibition was -0.544%.

With `CC(=O)N1[C@@H](CO)[C@@H](c2ccc(C3=CCCC3)cc2)C12CN(C(=O)C1CC1)C2`, the inhibition is 0.171%.

`Cc1ccc(S(=O)(=O)N[C@H]2CC[C@H](CC(=O)O)O[C@H]2CO)cc1`: the inhibition was 3%.

For `C[C@H](CO)N1C[C@H](C)[C@@H](CN(C)C(=O)Nc2ccc3c(c2)OCO3)OCCCC[C@H](C)Oc2ccc(NS(=O)(=O)c3cn(C)cn3)cc2C1=O`, the inhibition is -1.24%.

In the case of `CC1CCCN(C(=O)c2cc(-c3ccco3)nc3ccccc23)C1` (configuration not stated), the inhibition was 2.88%.

For `Cc1ccc(S(=O)(=O)CCC(=O)OCC(=O)NCCc2ccc(S(N)(=O)=O)cc2)cc1`, the inhibition was 1.6%.

For the compound `C[C@@H]1CN([C@H](C)CO)C(=O)c2cc(-c3cccc(C(=O)N(C)C)c3)cnc2O[C@H]1CN(C)S(=O)(=O)c1ccc(F)cc1`, the inhibition was 1.95%.

Regarding `Cc1ccc(NC(=O)OCCNC(=O)c2ccncc2)cc1`, the inhibition was 2.78%.

In the case of `O=C(O)Cn1cnc2c(NCc3ccccc3)ncnc21`, the inhibition is -2.69%.

Turning to `C#CCNc1ccc(C(=O)OCC)cc1`, the inhibition was -1.16%.

Regarding `COc1ccccc1CNc1nc(Nc2ccccc2Cl)c2sccc2n1`, the inhibition was -1.14%.

Regarding `COc1ccccc1-c1nnc(NC(=O)c2cccc(N3C(=O)CCC3=O)c2)o1`, the inhibition is 6.24%.

Consider `COC(=O)c1cn(C(=O)c2ccc(Cl)cc2)c2ccccc12`, for which the inhibition was 0.734%.

On to `COC(=O)c1cccc(NC(=O)c2cccc(N3C(=O)CCC3=O)c2)c1`, for which the inhibition was 45% (active).

For `CC(C)NC(=O)N(C)C[C@@H]1Oc2ccc(NS(=O)(=O)c3cn(C)cn3)cc2C(=O)N([C@@H](C)CO)C[C@@H]1C`, the inhibition was 0.64%.

Turning to `CC(C)(C)[S@@](=O)N1Cc2cc(C(=O)O)nc(-c3cccc(-c4cccc(F)c4)c3)c2[C@H]1CCO`, the inhibition is -2.52%.

Take `C[C@H]1CN([C@@H](C)CO)S(=O)(=O)c2ccc(-c3ccncc3)cc2O[C@H]1CN(C)S(C)(=O)=O`: the inhibition was -2.14%.

The values are drawn from PubChem BioAssay AID686996 (Broad Institute, 2013).
